Screening data as filed in PubChem BioAssay.
APOBEC3A inh: APOBEC3A ssDNA deaminase inhibitors, primary screen, selectivity assay for APOBEC3G inhibitor project, biochemical, FAM/TAMRA oligo cleavage fluorescence; recombinant A3A, FAM/TAMRA ssDNA deamination fluorescence; inhibition, % at 20 µM; 330,000 tested, 0.41% active;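 active = at least 40% inhibition at 20 µM here, with at most 30% in a related deaminase screen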;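 note: plate controls were A3A with DMSO for no effect and wells lacking A3A enzyme for full effect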
Target sequence (P31941 whole entry, looked up): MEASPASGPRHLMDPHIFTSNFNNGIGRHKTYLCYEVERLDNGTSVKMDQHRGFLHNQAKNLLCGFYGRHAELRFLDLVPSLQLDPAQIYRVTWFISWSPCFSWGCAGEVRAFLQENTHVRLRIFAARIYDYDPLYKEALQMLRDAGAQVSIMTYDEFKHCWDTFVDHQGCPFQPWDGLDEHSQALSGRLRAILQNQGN
A3G deaminase: APOBEC3G DNA deaminase inhibitors, primary screen, biochemical, fluorescence, single-stranded DNA substrate, uHTS; DNA dC->dU-editing enzyme APOBEC-3G (Homo sapiens), Q9HC16; recombinant A3G, ssDNA deamination FAM/TAMRA fluorescence; inhibition, % at 20 µM; AID 493012, 2011; 330,000 tested, 0.28% active;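 active = inhibition of at least 40% at 20 µM, with no more than 30% in the related APOBEC3A deaminase screen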;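 note: plate controls were DMSO wells with A3G for no effect and wells lacking A3G enzyme for full effect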
PHOSPHO1 block: PubChem AID 1565. Phosphoethanolamine/phosphocholine phosphatase (Homo sapiens), Q8TCT1. recombinant PHOSPHO1, absorbance phosphatase assay. inhibition, % at 13.3 µM. 290,000 tested, 1.1% active; in the data active = inhibition above about 60%
Target sequence (Q8TCT1 whole entry, looked up): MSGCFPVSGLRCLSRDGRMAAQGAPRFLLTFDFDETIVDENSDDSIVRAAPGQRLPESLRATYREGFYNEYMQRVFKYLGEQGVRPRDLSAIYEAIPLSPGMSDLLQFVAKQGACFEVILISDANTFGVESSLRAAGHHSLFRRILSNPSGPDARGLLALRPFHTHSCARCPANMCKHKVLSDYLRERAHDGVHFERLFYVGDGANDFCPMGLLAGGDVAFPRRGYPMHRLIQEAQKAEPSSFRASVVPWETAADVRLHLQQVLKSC
aDG glyco act: activators of alpha-DG glycosylation, primary screen, uHTS, Pro5-aDG cells, AlphaScreen | alpha-DG glycosylation AlphaScreen (IIH6); 0% Pro5, 100% B10-LARGE cell signal | activation, % at 10 µM | 360,000 tested, 0.22% active;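 active = activation of at least 8% versus controls, or a plate z-score of at least 8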;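 note: Pro5 are CHO cells carrying HIG-tagged alpha-DG that lacks glycosylation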
rCAG binder: binders of r(CAG) RNA repeats, primary screen, biochemical, fluorescence | 370,000 tested, 1.3% active | r(CAG) RNA repeat, TO-PRO-1 dye displacement fluorescence | AID 651821, 2012 | inhibition, % at 3 µM;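 active = inhibition above the plate cutoff, the mean of all test compounds on that plate plus 3 SD, cut at about 35% in these data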;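 note: 0% = DMSO alone and 100% = 100 µM mitoxantrone as full dye displacement; higher means more dye released from RNA so lower well fluorescence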
ALR H2O2 inh: inhibitors of human ALR sulfhydryl oxidase, primary screen, biochemical, H2O2 detection, HRP-luminol luminescence, single point | FAD-linked sulfhydryl oxidase ALR (Homo sapiens), P55789 | purified ALR, DTT oxidation | inhibition, % (concentration not given with the values) | 290,000 tested, 3.8% active | AID 485317, 2010;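 active = mean replicate inhibition above about 79%, with every replicate also reaching it, limit read from the data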
Target sequence (P55789 whole entry, looked up): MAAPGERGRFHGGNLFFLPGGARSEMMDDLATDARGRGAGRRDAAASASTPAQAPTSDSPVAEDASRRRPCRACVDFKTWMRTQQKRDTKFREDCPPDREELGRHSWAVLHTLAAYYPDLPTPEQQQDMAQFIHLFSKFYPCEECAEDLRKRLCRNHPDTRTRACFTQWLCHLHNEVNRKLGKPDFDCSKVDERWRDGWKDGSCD
A3A conf: APOBEC3A deaminase inhibitors, retest, confirmation, selectivity assay for APOBEC3G inhibitor project, biochemical, single concentration, fluorescence readout; 1,400 tested, 63% active; shares compounds with APOBEC3A inh; inhibition, % at 20 µM; recombinant A3A, ssDNA deaminase UDG fluorescence assay;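 active = inhibition reaching a set limit, 80% of the first screen's cutoff, at 20 µM in any replicate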;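 note: plate controls were DMSO wells with A3A for no effect and wells lacking A3A enzyme for full effect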
UDG A3A counter: E. coli UDG inhibitors, confirmation, counter-screen for APOBEC3A inhibitor project, biochemical, single concentration, fluorescence, FAM/TAMRA oligo. shares compounds with APOBEC3A inh. UDG counterscreen, FAM/TAMRA uracil oligo fluorescence. inhibition, % at 20 µM. 1,000 tested, under 10 active. AID 504714, 2011; call rule not given here
A3G conf: APOBEC3G deaminase inhibitor retest, confirmation, biochemical, fluorescence, single-stranded DNA substrate, single concentration | shares compounds with A3G deaminase | AID 493152, 2011 | 890 tested, 72% active | recombinant A3G ssDNA deaminase, UDG/FAM-TAMRA fluorescence | inhibition, % at 20 µM;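 active = inhibition reaching a set limit in any replicate at 20 µM, the limit being 80% of the first screen's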
UDG ctr A3G: E. coli UDG inhibitors, confirmation, counter-screen for APOBEC3G inhibitor project, biochemical, single concentration, fluorescence, FAM/TAMRA oligo; AID 504715, 2011; shares compounds with A3G deaminase; UDG counterscreen; inhibition, % at 20 µM; 710 tested, under 10 active;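 active = compounds giving 40% or more inhibition at 20 µM in any one of the three replicates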;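 note: plate controls were DMSO wells with UDG and oligo for no effect and DMSO wells lacking both for full effect; inhibitors lower the FAM signal released by uracil excision and alkaline cleavage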
rCAG bind conf: small molecules binding CAG repeat RNA – biochemical, fluorescence, confirmation | shares compounds with rCAG binder | r(CAG) RNA repeat, TO-PRO-1 dye displacement fluorescence | inhibition, % at 3 µM | 4,300 tested, 70% active;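 active = inhibition above a per-plate cutoff, the mean inhibition of sample wells plus 3 SD, cut at about 35% in these data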;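 note: loss of TO-PRO-1 fluorescence as compound displaces dye from 1x1 AA loop RNA; 0% = DMSO only wells and 100% = 100 µM mitoxantrone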
dCAG dye counter: displacement of TO-PRO-1 from CAG DNA duplex, counter-screen for rCAG RNA repeat binder project, biochemical, fluorescence, TO-PRO-1 dye, d(CAG) DNA oligo. shares compounds with rCAG binder. d(CAG) DNA oligo TO-PRO-1 dye displacement. inhibition, % at 3 µM. 4,300 tested, 94% active. AID 652068, 2013;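 active = inhibition above its plate's cutoff, the mean test-well inhibition plus 3 SD, cut at about 4.8% in these data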;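 note: 0% = DNA dye mix with DMSO and 100% = 100 µM mitoxantrone; hits displace the dye from DNA and so lower well fluorescence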
* hit, by the source's call; . = not tested or not shown. Rows were chosen to be rich in hits. Some 5.4% of all compounds tested hit in one or more screens of this group.

SMILES	APOBEC3A inh	A3G deaminase	PHOSPHO1 block	aDG glyco act	rCAG binder	ALR H2O2 inh	A3A conf	rCAG bind conf	dCAG dye counter	others
NC(=O)C12NC(Cc3ccccc31)c1ccccc12 (configuration not stated)	.	.	.	.	-1	.	.	.	.
C=CCOc1ccc(C(c2c(C(=O)O)[nH]c3ccccc23)c2c(C(=O)O)[nH]c3ccccc23)cc1	55*	24	9	0	92*	10	41*	82*	51*	UDG A3A counter=-3
O=c1c2cccc(Cl)c2nc2n1Cc1ccccc1-2	3	59*	81*	0	-1	1	.	.	.	A3G conf=55*;UDG ctr A3G=-1
COc1ccc(NS(=O)(=O)c2ccc3c(c2)[C@H]2C=CC[C@H]2[C@@H](c2ccc(C(=O)O)cc2)N3)cc1	49*	28	14	0	96*	-11	29*	92*	67*	UDG A3A counter=1
CC(C)(C)S(=O)(=O)N1C[C@H]2C(=C(CCO)C[C@H]3C(=O)N(c4ccccc4)C(=O)[C@H]32)[C@@H]1CCO	.	.	.	.	-1	.	.	.	.
O=C(NC1CCCC1)c1ccc(COc2ccccc2)o1	.	.	.	.	3	.	.	.	.
COC(=O)c1[nH]c2ccc(Cl)cc2c1NC(=O)c1ccccc1[N+](=O)[O-]	-1	-6	-16	0	11	1	.	.	.
CCCCN1CC(N(C)CCN(C)C)CS1(=O)=O (configuration not stated)	.	.	.	0	2	.	.	.	.
COC(=O)[C@H]1C[C@@]2(N3CCCCC3)c3ccccc3N[C@H]2N1S(=O)(=O)c1ccc(C)cc1	.	.	.	.	5	.	.	.	.
CC(=O)N(C1=C(Cl)C(=O)c2ccccc2C1=O)C1CCCCC1	5	83*	-82	0	-2	22	.	.	.	A3G conf=92*;UDG ctr A3G=-1
Cc1ccc(C(=O)C2C(c3ccc(-c4ccccc4[N+](=O)[O-])o3)NC(=O)NC2(O)C(F)(F)F)cc1 (configuration not stated)	5	2	.	0	-4	-29	.	.	.
O=C(c1ccccc1)N1CCN(Cc2ccccc2)CC1	0	-3	-10	0	-3	-1	.	.	.
COc1cc(NS(=O)(=O)c2ccc(NC(=S)NC(=O)/C=C/c3ccco3)cc2)ncn1	55*	23	-74	0	57*	.	73*	48*	16*	UDG A3A counter=-4
CC(=N\NC(=O)c1ccccc1)/C(=N/O)C(=O)Nc1ccccc1	-4	-10	24	0	4	7	.	.	.
COC(=O)C1=C(C)N(C)C(=NCc2ccccc2C(F)(F)F)NC1CCc1ccccc1 (configuration not stated)	.	.	.	.	5	.	.	.	.
Cn1cnc([N+](=O)[O-])c1Sc1nnc(-c2ccccc2)c(-c2ccccc2)n1	.	.	.	.	4	.	.	.	.
O=C1CC(c2ccco2)CC(O)=C1C=Nc1cc(Cl)ccc1O (configuration not stated)	55*	29	-8	1	37*	2	54*	17	6.0*
Cc1cc(C)c2c(=O)n(CC(=O)Nc3cccc(F)c3)sc2n1	5	76*	-49	0	0	.	.	.	.	A3G conf=84*;UDG ctr A3G=1
c1ccc(NCCSc2nc3ccccc3s2)cc1	.	.	.	0	2	.	.	.	.
O=C(Nc1cc(S(=O)(=O)N2CCOCC2)ccc1N1CCCCC1)c1cc(-c2ccccn2)nc2ccccc12	4	53*	-65	0	0	4	.	.	.	A3G conf=58*;UDG ctr A3G=-2
COC(=O)[C@]12CCCCC=C1N(Cc1ccc(OC)cc1)C(=O)[C@@H]2CC(=O)NCc1cccc(C(F)(F)F)c1	.	.	.	.	-1	.	.	.	.
CC(=O)Nc1ccc(S(=O)(=O)/N=C2/NC(=O)/C(=C\c3ccco3)S2)cc1	60*	14	9	0	57*	99*	32*	30	11*	UDG A3A counter=-5
Cc1ccc(OCC(=O)Nc2nnc(S(=O)(=O)N3CCC(C)CC3)s2)cc1	43*	21	15	0	42*	-6	20	53*	23*
O=C1/C(=C/c2ccco2)SC(=S)N1CC1CCCO1 (configuration not stated)	56*	19	4	0	46*	-17	26*	16	8.6*	UDG A3A counter=3
COc1ccc(Cl)cc1NC(=O)NC1CCCCC1	19	46*	6	0	0	14	.	.	.	A3G conf=27*;UDG ctr A3G=5
Cc1cc(/C=N/NC(=O)C(O)(c2ccccc2)c2ccccc2)c(C)n1-c1cccc(C(=O)O)c1	45*	23	15	0	41*	.	26	58*	26*
Cc1ccc(NC(=O)CN2C(=O)S/C(=C/c3ccc(-c4cc(C(=O)O)ccc4C)o3)C2=O)cc1C	63*	12	49	0	46*	-20	43*	91*	74*	UDG A3A counter=-4
Cc1ccc(C(=O)NC2CCCCN(Cc3cccc(Cl)c3)C2=O)c(C)c1 (configuration not stated)	.	.	.	.	-2	.	.	.	.
